Data from PubChem BioAssay (EPA / NIEHS).
“And” between values parts separate entries of the source, which are not always exact repeats. Identical values can stand only once. The source made the active and inactive calls. The calls were made as follows: active = hit-call score of the fitted dose curve at least 0.9, where 1 is the maximum; inactive = score below 0.9.

Read-out: Interleukin-8 (IL8), CXCL8 (gene 3576)
Assay: BSK_BF4T_IL8: BioMAP Diversity Plus: BF4T Assay for Interleukin-8 (IL8) Biomarker Activity (AID 2284263)
Conditions: primary human bronchial epithelial cells with fibroblasts
Method: BSK_BF4T is a cell-based, multiplexed-readout assay that uses bronchial epithelial cells and dermal fibroblasts, a human vascular primary cell, with measurements taken at 24 hours after chemical dosing in a microplate: 96-well plate.BSK_BF4T_IL8 is an assay component measured in the BSK_BF4T assay. It measures IL-8 antibody related to regulation of gene expression using ELISA technology.Data from the assay component BSK_BF4T_IL8 was analyzed at the endpoint, BSK_BF4T_IL8, in the positive analysis fitting direction relative to DMSO as the negative control and baseline of activity. Using a type of binding reporter, gain or loss-of-signal activity can be used to understand protein changes. To generalize the intended target to other relatable targets, this assay endpoint is annotated to the 'cytokine' intended target family, where the subfamily is 'interleukins'.
The levels of cell surface (or secreted, indicated by the prefix "s") biomarker endpoints were measured by ELISA. Overt cytotoxicity to cells in confluent adherent cultures (all systems other than the BT system) was assessed by measuring total protein levels using sulforhodamine B (SRB) staining in parallel cultures at the time of biomarker measurements, indicated as SRB endpoints. For proliferation assays for adherent cell types, individual cell types are cultured at sub-confluence and relative cell numbers quantified by SRB staining at time points optimized for each system (48 h: 3C and CASM3C systems; 72 h: BT and HDF3CGF systems; 96 h: SAg system). SRB was performed by staining cells with 0.1% SRB after fixation with 10% TCA and reading wells at 560 nm.Viability and proliferation of PBMC (T cells) was quantified by Alamar Blue reduction for the SAg and BT systems. For PBMC viability (referred to as PBMC Cytotoxicity within the assay endpoint names), cells were plated (75,000/well in a 96-well plate) and then chemical samples added for 1 h before addition of activators, SEB and TSST-1 (20 ng/mL final concentration each). Cells were incubated for 90 h. Then, Alamar Blue (20 uL/well) (Invitrogen, Cat DAL1100) was added for 6 h, and the plates were read with a fluorescence microplate reader at 546/580 nm (excitation/emission). For PBMC proliferation, cells were plated and activated as above but incubated for only 16 h prior to addition of Alamar Blue. Plates were read after 6 h.

| Structure (SMILES) | outcome | AC50 |
| --- | --- | --- |
| CC(O)C(F)(F)C(F)(F)F (centres undefined) | inactive |  |
| OCC(F)(F)OC(F)(F)C(F)(F)OC(F)(F)C(F)(F)OC(F)(F)F |  | 42.8 µM (active) and 39.6 µM (active) |
| NC(=O)C(F)(F)C(F)(F)F | inactive |  |
| O=C(O)C(F)(F)OC(F)(F)C(F)(F)OC(F)(F)C(=O)O | inactive |  |
| OCC(F)(F)OC(F)(F)C(F)(F)OC(F)(F)C(F)(F)OC(F)(F)CO | inactive |  |
| O=C(O)C(F)(F)OC(F)(F)C(F)(F)OC(F)(F)F | inactive |  |
| O=C(O)C(F)(F)C(F)(F)C(=O)O | inactive |  |
| C=CC(=O)OCC(F)(F)C(F)F | inactive |  |
| FC(F)(F)C(F)(C(F)(F)F)C(F)(F)C(F)(F)CC1CO1 (centres undefined) | inactive |  |
| O=C(O)C(F)(OC(F)(F)C(F)(F)C(F)(F)F)C(F)(F)F (centres undefined) | inactive |  |
| O=S(=O)(F)C(F)(F)C(F)(F)C(F)(F)C(F)(F)C(F)(F)C(F)(F)C(F)(F)C(F)(F)F | inactive |  |
| O=C(O)C=CC(F)(C(F)(F)F)C(F)(F)F | inactive |  |
| COC(=O)C(F)(F)C(F)(F)OC(F)(C(F)(F)F)C(F)(F)OC(F)=C(F)F (centres undefined) | inactive |  |
| OCC(F)(F)OC(F)(F)C(F)(F)OC(F)(F)CO | inactive |  |
